# SSB-PriA inh – K. pneumoniae PriA-SSBct interaction inhibition; AID 1272365; AlphaScreen SSBct-PriA binding, biotinylated peptide; inhibition, % at 33 µM; 430,000 compounds, 0.6% hits; in the data active = inhibition mostly above about 37%, no sharp cut-off; inactive = mostly below about 20%;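 also: plate controls were negative control peptide for no effect and reference peptide for full effect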
# Mtb hypoxia rep – reduces hypoxia-regulated biosensor signal in M. tuberculosis. fluorescence inhibition, % (concentration not given with the values). M. tuberculosis hypoxia-regulated fluorescent reporter, fluorescence. 300,000 compounds, 0.1% hits; in the data active = fluorescence inhibition mostly above about 23%, no sharp cut-off; inactive = mostly below about 17%
# Sa RN4220 lethal – S. aureus RN4220 growth inhibition; OD600, 16 h; inhibition, % (concentration not given with the values); 330,000 compounds, 0.33% hits; AID 1259311; in the data active = inhibition above about 85%;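 also: plate controls were untreated cells for no effect and reference antibiotic for full effect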
# ugtP null kill – kills S. aureus RN4220 lacking UgtP; S. aureus RN4220 ugtP deletion, OD600 growth, 16 h; growth inhibition, % (concentration not given with the values); 330,000 compounds, 0.54% hits; AID 1259309; in the data active = growth inhibition above about 68%;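 also: plate controls were untreated wells for no effect and antibiotic for full effect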
# Mtb betalactam – beta-lactam sensitization of Mtb H37Rv. inhibition, % at 25 µM. 330,000 compounds, 0.27% hits. M. tuberculosis H37Rv growth with meropenem, percent inhibition. AID 434955; call rule not given here;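 also: growth measured after seven days incubation then overnight dye step; 0% = bacteria only wells and 100% = bacteria with antibiotic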
# An asterisk follows results filed as active; · = no result shown; + = active, no number; ! = not confirmed by another sample. In the library only some 1% were active in any assay of this set; here they are far more common.
SMILES,SSB-PriA inh,Mtb hypoxia rep,Sa RN4220 lethal,ugtP null kill,Mtb betalactam
O=c1c(NCc2ccccc2Cl)nccn1-c1ccc2c(c1)OCO2,37*,·,·,·,·
CCCCn1c(NS(=O)(=O)c2ccc(C)cc2)c(S(=O)(=O)c2ccccc2)c2nc3ccccc3nc21,23,·,·,·,-4
CC(=O)N(C)c1ccc(NC(=S)NC(=O)/C=C/c2ccco2)cc1,-7,10,1,47,2
Cc1ccccc1NC(=S)c1ccc2ccccc2n1,65*!,1,-6,20,61
COc1ccc(-c2nc(C#N)c(N3CCCCC3)o2)cc1OC,59*,·,·,·,·
Cc1cc([N+](=O)[O-])cc([N+](=O)[O-])c1NCC(C)C,44*,3,9,-2,0
O=C(CSc1ccc(-c2ccccn2)nn1)Nc1ccccc1C(F)(F)F,69*,·,·,·,·
Cc1ccc(NC(=O)c2ccco2)cc1N1CCCCC1=O,-8,·,·,·,·
Cc1ccc(-n2nnnc2C(Cl)(Cl)c2nnnn2-c2ccc(C)cc2)cc1,14,10,100*,100*,92
CCOc1ccc(NS(=O)(=O)c2ccc(C(=O)N(C)CC(=O)Nc3ccc(OC)cc3)cc2)cc1,-1,4,4,5,-12
CCOC(=O)C(CC)Sc1nnc2n1CCN2c1ccc(OC)cc1 (stereo not given),-6,·,·,·,·
Cc1nn(-c2nc3ccccc3[nH]2)c(N)c1-c1ccc(Cl)cc1,2,1,57,95*,100
O=C(Nn1c(COc2ccccc2)nc2ccccc2c1=O)C(Cl)(Cl)Cl,-6,12,100*,100*,3
Cc1ccc(S(=O)(=O)N2CCN(c3ncnc4scc(-c5ccccc5)c34)CC2)cc1,0,3,91*,58,-10
COC(=O)c1ccc(NC(=O)C(=O)NCC(c2ccc(F)cc2)N2CCN(C)CC2)cc1 (stereo not given),0,·,·,·,·
O=C(NCCc1ccc(F)cc1)c1ccc(Cn2cnc3ccccc32)o1,-8,·,·,·,·
COc1ccc2cc(C(=O)NCc3ccnc(-c4cccs4)c3)[nH]c2c1,-13,·,·,·,·
C=CCC(CC(=O)NC(CO)Cc1ccccc1)C(=O)NC(COC(=O)C(CC=C)Cc1ccc(F)cc1)Cc1c[nH]c2ccccc12 (stereo not given),·,36*!,1,1,·
CCCN1CCCc2cc(CCNC(=O)C(C)C)ccc21,59,·,·,·,·
O=C(COC(=O)c1ccc([N+](=O)[O-])o1)Nc1ccc(N2CCOCC2)cc1,-11,·,8,12,87
O=C(Nc1nc2ccccc2s1)c1csc2nc(-c3ccc(F)cc3)cn12,0,·,·,·,·
COC(=O)c1[nH]c2ccc(C)cc2c1NS(=O)(=O)c1ccc(OC)cc1OC,57*,·,·,·,·
Cc1ccc(S(=O)(=O)Nc2ccccc2-c2ccccc2NS(=O)(=O)c2ccc(C)cc2)cc1,7,·,28,9,-3
COc1ncc(NC(=O)c2sc(-c3ccccc3)nc2C)c(N(C)C)n1,3,·,·,·,·
Cc1cc(=O)[nH]c(-n2nc(C(C)(C)C)cc2N)n1,-15,·,·,·,·
SMILES,SSB-PriA inh,Mtb hypoxia rep,Sa RN4220 lethal,ugtP null kill,Mtb betalactam
CNC(=S)Nc1ccc(-c2nc3ccc(C)cc3s2)cc1,-13,37*,-8,-1,73
COc1ccc(N2CCN(Cc3cc(=O)c(OC)cn3CC(=O)Nc3cccc([N+](=O)[O-])c3)CC2)cc1,4,·,·,·,·
COC(=O)c1ccc2c(=O)n(-c3ccccc3F)c(=S)[nH]c2c1,0,14,88,+,-6
C[n+]1c(-c2ccccc2)c2cc(N)ccc2c2ccc(N)cc21,69,·,37,98*,100
Cn1nc(C(=O)OCC(=O)NCCc2ccccc2)c2ccccc2c1=O,-8,9,3,12,-5
Cc1c(N=Cc2nc3ccccc3n2C)c(=O)n(-c2ccccc2)n1C,-9,-3,1,-2,-2
Nc1[nH]n(-c2ccccc2)c(=O)c1N=Nc1cccc2ccccc12,21,·,·,·,·
Cc1ccc(C)c(C(O)=C2C(=O)C(=O)N(CCN3CCOCC3)C2c2ccccc2F)c1 (stereo not given),48*,·,·,·,·
OCCN1CCN(Cc2ccc(O)c3ncccc23)CC1,115*,·,·,·,·
Cc1cc(C)cc(OCCNS(=O)(=O)c2cc([N+](=O)[O-])ccc2Cl)c1,36*,·,·,·,·
COc1ccc(Cc2cc(NCc3ccccc3)c3ncn(C(C)C)c3c2)cc1,66*,8,-2,9,76
CCCC(=O)NC(=S)Nc1ccc(S(=O)(=O)Nc2ccc(OCC)cc2)cc1,-7,3,7,88*,15
CCn1cc(C(=O)O)c(=O)c2cc(F)c(N3CCN(C(=S)NC(=O)c4cc(OC)cc(OC)c4)CC3)cc21,5,5,100*,99*,46
COC(=O)CS[C@H]1CCN(C(=O)CCSc2ccccc2)C1,-23,·,·,·,·
Cc1ccccc1Nc1ccc(S(=O)(=O)N2CCOCC2)cc1[N+](=O)[O-],-5,1,4,4,-2
COc1ncccc1C(=O)NCc1ccncc1,3,·,·,·,·
CCCC1CCC(c2ccc(C(=O)NN)cc2)CC1 (stereo not given),2,8,-12,98*,-1
CCCCCc1cc(=O)oc2c(C(CCN3CCN(c4ccccc4)CC3)c3ccc(N(C)C)cc3)c(OC)cc(OC)c12 (stereo not given),2,-2,8,3,5
CCOc1ccc2nc(N3C(=O)/C(=C/c4ccccc4)NC3=S)sc2c1,3,4,8,94*,59
O=C1c2ccccc2-c2onc3c(N4CCOCC4)cc(N4CCOCC4)c1c23,38,·,·,·,·
O=C(CSc1ccc(-c2ccccn2)nn1)Nc1ccc(Cl)cc1,31,·,·,·,·
COc1cccc(C(=O)NC(=S)Nc2ccccc2N2CCCC2)c1,10,13,-3,91*,41
Cc1ccc(-c2csc(-c3c[nH]c4ccccc34)n2)c(C)c1,2,·,-7,95*,40
O=C(c1ccco1)N(CCCn1ccnc1)c1nc2ccccc2s1,72*,·,·,·,·
O=C(Cn1cncn1)NCc1cnn2c1CCCC2,-12,·,·,·,·
SMILES,SSB-PriA inh,Mtb hypoxia rep,Sa RN4220 lethal,ugtP null kill,Mtb betalactam
Fc1ccccc1CSc1nnc(-c2cnccn2)n1Cc1ccco1,-8,5,7,-2,-3
O=c1c(NCc2ccc(Cl)cc2)nccn1-c1cccc(C(F)(F)F)c1,54*,·,·,·,·
O=C(CCn1cnc(-c2ccccc2)c1-c1ccccc1)N/N=C\c1ccco1,48*,·,·,·,·
C=CCN=c1scc(-c2ccccc2)n1N=Cc1ccccn1,46*,18,13,10,·
c1ccc(COc2ccc(OCCCCN3CCCCC3)cc2)cc1,0,-6,1,26,-3
CCCc1nnsc1C(=O)NCCn1ccnc1-c1ncccn1,72*,·,·,·,·

# Screening data (PubChem)
